# Laboratory results published in PubChem BioAssay (NCI).
# “And” between values parts separate entries of the source, which are not always exact repeats. Equal entries are not always repeated. This is part of a sample that, as a whole, favours compounds with a hit. Of some 83,000 tested, about 20% had one in any assay.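 For each line, cells grew in 96-well plates with the test compound present at a single concentration for 48 hours.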 The source made the active and inactive calls. The calls were made as follows: active = growth percent below 10; inactive = the rest.
# Columns and labels:
# Assay in all cases: NCI-60 one-dose screen, 48 h (100 = growth as untreated, 0 = no growth, -100 = all killed)
# NCI/ADR-RES ovarian = tested on: NCI/ADR-RES ovarian
# T-47D breast = tested on: T-47D breast
# BT-549 breast = tested on: BT-549 breast
# MDA-MB-435 melanoma = tested on: MDA-MB-435 melanoma
# SW-620 colon = tested on: SW-620 colon
# MCF7 breast = tested on: MCF7 breast
# HCT-116 colon = tested on: HCT-116 colon
# HCC-2998 colon = tested on: HCC-2998 colon
# KM12 colon = tested on: KM12 colon
structure (smiles),measurement,setting,value
O=C(O)CCCc1ccc(N(CCCl)CCCl)cc1,growth,NCI/ADR-RES ovarian; 10 µM,96.3% (inactive) and 89% (inactive)
same,growth,NCI/ADR-RES ovarian; 75 µM,31% (inactive)
same,growth,T-47D breast; 10 µM,87.2% (inactive) and 74.8% (inactive)
same,growth,T-47D breast; 75 µM,27.3% (inactive)
same,growth,BT-549 breast; 10 µM,86.7% (inactive) and 96.5% (inactive)
same,growth,BT-549 breast; 75 µM,11.7% (inactive)
same,growth,MDA-MB-435 melanoma; 10 µM,102% (inactive) and 97.9% (inactive)
same,growth,MDA-MB-435 melanoma; 75 µM,38.8% (inactive)
same,growth,SW-620 colon; 10 µM,86.5% (inactive) and 82.8% (inactive)
same,growth,SW-620 colon; 75 µM,51.3% (inactive)
same,growth,MCF7 breast; 10 µM,80.9% (inactive) and 68.4% (inactive)
same,growth,MCF7 breast; 75 µM,24.9% (inactive)
same,growth,HCT-116 colon; 10 µM,84.4% (inactive) and 87% (inactive)
same,growth,HCT-116 colon; 75 µM,32.1% (inactive)
same,growth,HCC-2998 colon; 10 µM,85.1% (inactive) and 87.7% (inactive)
same,growth,HCC-2998 colon; 75 µM,6.85% (active)
same,growth,KM12 colon; 10 µM,105% (inactive) and 98% (inactive)
same,growth,KM12 colon; 75 µM,65.3% (inactive)
N#CC(C#N)=C(C#N)C#N,growth,NCI/ADR-RES ovarian; 10 µM unless noted,110% (inactive)
same,growth,T-47D breast; 10 µM unless noted,95.8% (inactive)
same,growth,BT-549 breast; 10 µM unless noted,104% (inactive)
same,growth,MDA-MB-435 melanoma; 10 µM unless noted,107% (inactive)
same,growth,SW-620 colon; 10 µM unless noted,104% (inactive)
same,growth,MCF7 breast; 10 µM unless noted,98.1% (inactive)
same,growth,HCT-116 colon; 10 µM unless noted,102% (inactive)
same,growth,HCC-2998 colon; 10 µM unless noted,110% (inactive)
same,growth,KM12 colon; 10 µM unless noted,108% (inactive)
C[N+]12CCC34C5=CC(=O)C(=O)C=C5[N+]5(C)C(=O)CC6OCC=C(C1)C(CC32)C6C45 (stereo not drawn),growth,NCI/ADR-RES ovarian; 10 µM unless noted,114% (inactive)
same,growth,T-47D breast; 10 µM unless noted,107% (inactive)
same,growth,BT-549 breast; 10 µM unless noted,127% (inactive)
same,growth,MDA-MB-435 melanoma; 10 µM unless noted,103% (inactive)
same,growth,SW-620 colon; 10 µM unless noted,111% (inactive)
same,growth,MCF7 breast; 10 µM unless noted,95.7% (inactive)
same,growth,HCT-116 colon; 10 µM unless noted,114% (inactive)
same,growth,HCC-2998 colon; 10 µM unless noted,106% (inactive)
same,growth,KM12 colon; 10 µM unless noted,104% (inactive)
CCOP(=O)(NC)OCC,growth,NCI/ADR-RES ovarian; 10 µM unless noted,102% (inactive)
same,growth,T-47D breast; 10 µM unless noted,102% (inactive)
same,growth,BT-549 breast; 10 µM unless noted,112% (inactive)
same,growth,MDA-MB-435 melanoma; 10 µM unless noted,132% (inactive)
same,growth,SW-620 colon; 10 µM unless noted,108% (inactive)
same,growth,MCF7 breast; 10 µM unless noted,101% (inactive)
same,growth,HCT-116 colon; 10 µM unless noted,92.1% (inactive)
same,growth,HCC-2998 colon; 10 µM unless noted,112% (inactive)
same,growth,KM12 colon; 10 µM unless noted,106% (inactive)
CCCC[C@H]1C(=O)O[C@H](C)[C@H](NC(=O)c2cccc(NC=O)c2O)C(=O)O[C@@H](C)[C@@H]1OC(=O)CC(C)C,growth,NCI/ADR-RES ovarian; 10 µM unless noted,1.1% (active)
same,growth,T-47D breast; 10 µM unless noted,27.9% (inactive)
same,growth,BT-549 breast; 10 µM unless noted,140% (inactive)
same,growth,MDA-MB-435 melanoma; 10 µM unless noted,39% (inactive)
same,growth,SW-620 colon; 10 µM unless noted,59% (inactive)
same,growth,MCF7 breast; 10 µM unless noted,38.3% (inactive)
same,growth,HCT-116 colon; 10 µM unless noted,20.8% (inactive)
same,growth,HCC-2998 colon; 10 µM unless noted,56.6% (inactive)
same,growth,KM12 colon; 10 µM unless noted,41.9% (inactive)
CC1(C)C2CCC1(CS(=O)(=O)O)C(=O)C2 (stereo not drawn),growth,NCI/ADR-RES ovarian; 10 µM unless noted,104% (inactive) and 112% (inactive)
same,growth,T-47D breast; 10 µM unless noted,87.1% (inactive) and 115% (inactive)
same,growth,BT-549 breast; 10 µM unless noted,95.3% (inactive) and 94.8% (inactive)
same,growth,MDA-MB-435 melanoma; 10 µM unless noted,96.1% (inactive) and 105% (inactive)
same,growth,SW-620 colon; 10 µM unless noted,99% (inactive) and 111% (inactive)
same,growth,MCF7 breast; 10 µM unless noted,101% (inactive) and 112% (inactive)
same,growth,HCT-116 colon; 10 µM unless noted,97.9% (inactive) and 101% (inactive)
same,growth,HCC-2998 colon; 10 µM unless noted,92.2% (inactive) and 133% (inactive)
same,growth,KM12 colon; 10 µM unless noted,101% (inactive) and 104% (inactive)
C=C1C(=O)OC2CC3(C)OC3C3OC3C3=CC(OC3=O)C12 (stereo not drawn),growth,NCI/ADR-RES ovarian; 10 µM unless noted,35.9% (inactive) and 103% (inactive)
same,growth,T-47D breast; 10 µM unless noted,5.88% (active) and 16.2% (inactive)
same,growth,BT-549 breast; 10 µM unless noted,98.2% (inactive)
same,growth,MDA-MB-435 melanoma; 10 µM unless noted,98.3% (inactive) and 98.4% (inactive)
same,growth,SW-620 colon; 10 µM unless noted,3.21% (active) and 7.75% (active)
same,growth,MCF7 breast; 10 µM unless noted,84.4% (inactive) and 78.6% (inactive)
same,growth,HCT-116 colon; 10 µM unless noted,2.43% (active) and 17.7% (inactive)
same,growth,HCC-2998 colon; 10 µM unless noted,103% (inactive)
same,growth,KM12 colon; 10 µM unless noted,104% (inactive) and 103% (inactive)
CC[C@H](C)[C@H](NC(=O)CN(C)C)C(=O)N(C)[C@H](C[C@@H](OC(C)=O)c1nc(C(=O)NC23C4C5C2C2C3C4C52C(=O)OC)cs1)C(C)C (stereo partly drawn),growth,NCI/ADR-RES ovarian; 10 µM unless noted,63.7% (inactive)
same,growth,T-47D breast; 10 µM unless noted,62.9% (inactive)
same,growth,BT-549 breast; 10 µM unless noted,4.22% (active)
same,growth,MDA-MB-435 melanoma; 10 µM unless noted,-59.9% (active)
same,growth,SW-620 colon; 10 µM unless noted,25.9% (inactive)
same,growth,MCF7 breast; 10 µM unless noted,21.6% (inactive)
same,growth,HCT-116 colon; 10 µM unless noted,-2.36% (active)
same,growth,HCC-2998 colon; 10 µM unless noted,18.5% (inactive)
same,growth,KM12 colon; 10 µM unless noted,13.2% (inactive)
c1ccc2c(c1)O[As](O[As]1Oc3ccccc3O1)O2,growth,NCI/ADR-RES ovarian; 10 µM unless noted,50.1% (inactive)
same,growth,T-47D breast; 10 µM unless noted,14.3% (inactive)
same,growth,BT-549 breast; 10 µM unless noted,17.6% (inactive)
same,growth,MDA-MB-435 melanoma; 10 µM unless noted,41.2% (inactive)
same,growth,SW-620 colon; 10 µM unless noted,25.5% (inactive)
same,growth,MCF7 breast; 10 µM unless noted,12.7% (inactive)
same,growth,HCT-116 colon; 10 µM unless noted,43.1% (inactive)
same,growth,HCC-2998 colon; 10 µM unless noted,65.8% (inactive)
same,growth,KM12 colon; 10 µM unless noted,69.8% (inactive)
COC12CC3C4=CCOC5CC(=O)N6c7ccccc7C1(CCN2C4)C6C53 (stereo not drawn),growth,NCI/ADR-RES ovarian; 10 µM unless noted,111% (inactive)
same,growth,T-47D breast; 10 µM unless noted,103% (inactive)
same,growth,BT-549 breast; 10 µM unless noted,96.3% (inactive)
same,growth,MDA-MB-435 melanoma; 10 µM unless noted,114% (inactive)
same,growth,SW-620 colon; 10 µM unless noted,107% (inactive)
same,growth,MCF7 breast; 10 µM unless noted,95.2% (inactive)
same,growth,HCT-116 colon; 10 µM unless noted,108% (inactive)
same,growth,HCC-2998 colon; 10 µM unless noted,96% (inactive)
same,growth,KM12 colon; 10 µM unless noted,105% (inactive)
C/C(=C\c1ccn(-c2ccc(N)c(C(F)(F)F)c2)n1)[C@@H]1C[C@@H]2O[C@]2(C)CCC[C@H](C)[C@H](O)[C@@H](C)C(=O)C(C)(C)[C@@H](O)CC(=O)O1,growth,NCI/ADR-RES ovarian; 10 µM unless noted,0.324% (active)
same,growth,T-47D breast; 10 µM unless noted,47.6% (inactive)
same,growth,BT-549 breast; 10 µM unless noted,28.2% (inactive)
same,growth,MDA-MB-435 melanoma; 10 µM unless noted,-26.8% (active)
same,growth,SW-620 colon; 10 µM unless noted,44.5% (inactive)
same,growth,MCF7 breast; 10 µM unless noted,17% (inactive)
same,growth,HCT-116 colon; 10 µM unless noted,9.04% (active)
same,growth,HCC-2998 colon; 10 µM unless noted,0.272% (active)
same,growth,KM12 colon; 10 µM unless noted,20.6% (inactive)
